Experimental data reported in PubChem BioAssay (NCATS).
Results filed as inconclusive are left out. Calls of active or inactive are those of the source. The call rests on the fitted dose curve; in most records, active means well fitted curve in the direction sought with a large enough effect; inconclusive means small, poorly fitted or top-dose-only effect, or another doubt; inactive means no such curve, though single readings can be large; an effect the other way counts as inactive or inconclusive. Residues, ends and D or L forms follow the SMILES beside them. *: point of attachment. Cbz = O=C(OCc1ccccc1)*

Tests used:
[1] = target: Voltage-gated inwardly rectifying potassium channel KCNH2 (Homo sapiens) (UniProt Q12809); experiment: qHTS Assay for Small Molecule Inhibitors of the Human hERG Channel Activity (AID 588834);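 further: lower thallium flux fluorescence means stronger hERG block; nearly all actives have a fitted effect of over 50% in size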; further: potency means the concentration at half of the fitted maximal effect
How it was run: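 Step 1: BacMam hERG transduction of U2OS, 4 hrs RT. Step 2: overnight 37 °C, plate 2000 cells/well, 4 hr. Step 3: FluxOR load, compound 10 min, stimulate, read fluorescence.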

[2] = target: Glutaminase kidney isoform, mitochondrial (Homo sapiens) (UniProt O94925); experiment: qHTS for Inhibitors of Glutaminase (GLS): LOPAC Validation (AID 624146); further: nearly all actives have a fitted effect of over 60% in size; further: potency means the concentration at half of the fitted maximal effect
How it was run: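 Read-out is an Amplex red fluorescence increase coupled through glutamate oxidase and HRP, measured before and after 30 min room-temperature incubation. hKGA is in 45 mM KH2PO4 (pH 8.2) with 0.02% Tween-20; glutamine added as 1mM solution.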

[3] = qHTS of Trypanosoma Brucei Inhibitors: LOPAC Validation (AID 624147)
How it was run: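 Enzyme and substrate buffer are dispensed first and compound is pin-transferred. ADP at 130 uM final then starts the reaction, which runs 45 min at room temperature. Detection reagent is added for 10 min before luminescence is imaged.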

[4] = target: Glucagon-like peptide 1 receptor (Homo sapiens) (UniProt P43220); experiment: qHTS of GLP-1 Receptor Agonists: LOPAC Validation (AID 624148);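 further: luminescence from a luciferase reporter switched on by cAMP; higher luminescence signal means agonism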
How it was run: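 Agonism scored as increased luciferase luminescence driven by cAMP in HEK293 clones carrying GLP-1R. Cells settled 12 hours, received compound for 4-6 hr at 37 deg C, 5% CO2, and were read after 12 min detection reagent at RT.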

[5] = qHTS of Nrf2 Activators: LOPAC Validation (AID 624149)
How it was run: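 Cells (AREc32_Fluc) are plated at 1000 per well in OPTI-MEM containing 5% FBS and left overnight. Compounds are pinned in and incubated 24 hr at 37 deg C, and firefly luciferase is detected with Steady-Glo.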

[6] = HTS Assay for Allosteric Antagonists of the Human D2 Dopamine Receptor: Hit Validation in HTRF (AID 624455); further: potency means the concentration at half of the fitted maximal effect;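 further: stable D1 dopamine receptor cell line scored for blocking the D1 response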
How it was run: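 Inhibition of the D1-mediated response is measured by HTRF in cells that stably express the D1 dopamine receptor. Compounds reaching this step are hits from calcium-flux antagonism testing at EC80 dopamine in inducible Hek293 Trex D2 cells.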

Measured: Potency

Chain of Glutaminase kidney isoform, mitochondrial (Homo sapiens) (O94925 whole entry, looked up, canonical isoform): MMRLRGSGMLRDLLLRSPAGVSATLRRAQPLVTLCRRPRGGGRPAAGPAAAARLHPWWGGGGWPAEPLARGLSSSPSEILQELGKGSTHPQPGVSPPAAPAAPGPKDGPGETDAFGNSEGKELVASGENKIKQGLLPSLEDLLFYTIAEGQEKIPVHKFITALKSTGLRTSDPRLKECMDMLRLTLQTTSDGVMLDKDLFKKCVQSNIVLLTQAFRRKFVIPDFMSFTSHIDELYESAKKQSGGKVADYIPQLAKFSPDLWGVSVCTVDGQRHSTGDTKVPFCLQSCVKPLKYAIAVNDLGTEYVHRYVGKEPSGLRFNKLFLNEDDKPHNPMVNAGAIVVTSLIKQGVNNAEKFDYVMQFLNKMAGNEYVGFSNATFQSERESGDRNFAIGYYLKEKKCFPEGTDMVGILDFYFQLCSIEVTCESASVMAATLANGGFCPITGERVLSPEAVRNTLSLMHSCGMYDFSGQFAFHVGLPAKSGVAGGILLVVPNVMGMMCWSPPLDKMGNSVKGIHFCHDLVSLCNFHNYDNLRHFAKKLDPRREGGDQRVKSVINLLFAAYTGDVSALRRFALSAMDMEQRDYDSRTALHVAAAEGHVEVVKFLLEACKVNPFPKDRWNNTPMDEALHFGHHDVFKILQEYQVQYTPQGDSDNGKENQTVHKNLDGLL
Chain of Voltage-gated inwardly rectifying potassium channel KCNH2 (Homo sapiens) (Q12809 whole entry, looked up): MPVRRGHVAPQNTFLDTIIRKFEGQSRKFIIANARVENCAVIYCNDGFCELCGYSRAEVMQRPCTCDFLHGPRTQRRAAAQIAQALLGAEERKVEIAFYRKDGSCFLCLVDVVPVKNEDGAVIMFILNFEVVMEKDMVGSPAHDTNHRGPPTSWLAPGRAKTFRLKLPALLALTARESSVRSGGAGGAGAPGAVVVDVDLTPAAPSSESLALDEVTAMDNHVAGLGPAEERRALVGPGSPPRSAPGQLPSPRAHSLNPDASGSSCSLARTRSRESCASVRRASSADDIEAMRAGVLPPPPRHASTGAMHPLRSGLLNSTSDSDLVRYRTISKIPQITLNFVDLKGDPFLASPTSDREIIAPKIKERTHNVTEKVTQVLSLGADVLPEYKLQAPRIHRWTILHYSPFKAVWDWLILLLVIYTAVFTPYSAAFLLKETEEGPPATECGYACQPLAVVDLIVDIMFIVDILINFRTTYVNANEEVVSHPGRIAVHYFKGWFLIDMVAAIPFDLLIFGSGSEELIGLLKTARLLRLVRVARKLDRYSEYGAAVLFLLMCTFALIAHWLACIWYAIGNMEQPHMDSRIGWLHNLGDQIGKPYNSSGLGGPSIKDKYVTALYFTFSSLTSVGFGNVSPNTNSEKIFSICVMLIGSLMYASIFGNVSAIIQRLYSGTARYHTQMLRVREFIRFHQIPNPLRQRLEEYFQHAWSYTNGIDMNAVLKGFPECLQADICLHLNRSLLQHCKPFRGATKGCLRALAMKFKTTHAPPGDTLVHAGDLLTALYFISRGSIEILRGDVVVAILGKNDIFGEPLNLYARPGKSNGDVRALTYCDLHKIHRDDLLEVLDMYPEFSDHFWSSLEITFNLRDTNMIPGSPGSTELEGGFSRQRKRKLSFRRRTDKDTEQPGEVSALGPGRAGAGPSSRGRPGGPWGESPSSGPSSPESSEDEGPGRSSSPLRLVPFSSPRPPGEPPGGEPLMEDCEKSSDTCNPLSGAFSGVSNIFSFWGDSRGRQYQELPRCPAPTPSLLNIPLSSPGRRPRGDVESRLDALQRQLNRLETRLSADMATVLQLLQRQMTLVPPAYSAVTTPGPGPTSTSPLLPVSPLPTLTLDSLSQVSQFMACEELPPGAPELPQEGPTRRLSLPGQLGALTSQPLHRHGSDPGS
Chain of Glucagon-like peptide 1 receptor (Homo sapiens) (P43220 whole entry, looked up): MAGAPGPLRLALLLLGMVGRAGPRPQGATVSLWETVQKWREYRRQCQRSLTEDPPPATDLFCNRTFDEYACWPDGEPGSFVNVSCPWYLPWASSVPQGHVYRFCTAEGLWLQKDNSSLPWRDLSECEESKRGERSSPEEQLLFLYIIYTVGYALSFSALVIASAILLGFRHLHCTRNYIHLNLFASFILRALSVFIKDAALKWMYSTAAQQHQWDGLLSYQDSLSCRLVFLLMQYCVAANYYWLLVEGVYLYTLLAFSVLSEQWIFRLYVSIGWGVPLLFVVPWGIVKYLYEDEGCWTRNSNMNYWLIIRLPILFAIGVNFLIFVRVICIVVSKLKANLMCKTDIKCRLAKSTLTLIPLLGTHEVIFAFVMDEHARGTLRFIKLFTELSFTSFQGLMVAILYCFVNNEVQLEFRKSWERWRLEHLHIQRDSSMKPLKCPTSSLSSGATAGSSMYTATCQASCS

NCC(O)(CS(=O)(=O)O)c1ccc(Cl)cc1 (centres undefined)
inactive: all assays above

Cn1c(=O)[nH]c2ncn(C)c2c1=O
inactive: all assays above

CC(N)(C(=O)O)c1ccc(C(=O)O)cc1 (centres undefined)
inactive: all assays above

CC(N)(Cc1ccc(O)cc1)C(=O)O (centres undefined)
inactive: all assays above

CCCCOC(=O)NS(=O)(=O)c1sc(CC(C)C)cc1-c1ccc(Cn2c(CC)nc3c(C)cc(C)nc32)cc1
active: [1] 14.1 µM
inactive: all other assays above

NOCC(=O)O
not listed: [6]
inactive: all other assays above

O=C1OC(=O)C2C3CCC(O3)C12 (centres undefined)
inactive: all assays above

CC(C)(C)NCC(O)COc1cccc2[nH]c(=O)[nH]c12 (centres undefined)
inactive: all assays above

N[C@@H](CCCC(=O)O)C(=O)O
inactive: all assays above

COc1ccc(C(=O)NCc2cccnc2)cc1C(=O)NCc1cccnc1
inactive: all assays above

COc1cccc(OC)c1OCCNCC1CSc2ccccc2O1 (centres undefined)
active: [1] 1.41 µM | [6] 0.291 µM
inactive: all other assays above

NC(N)=[N+]1CCc2ccccc2C1
inactive: all assays above

N[C@H]1CONC1=O
not listed: [6]
inactive: all other assays above

N[C@@H](CCC(=O)N[C@H](CSN=O)C(=O)NCC(=O)O)C(=O)O
inactive: all assays above

N[C@@H](CS(=O)O)C(=O)O
not listed: [6]
inactive: all other assays above

CC(=O)NNC(=O)N1Cc2ccccc2Oc2ccc(Cl)cc21
not listed: [6]
inactive: all other assays above

CC(C)(C)c1cc(/C=C(\C#N)C(N)=S)cc(C(C)(C)C)c1O
active: [1] 11.2 µM | [2] 4.47 µM
inactive: all other assays above

O=C(c1ccc2c(c1)OCCO2)N1CCCCC1
inactive: all assays above

C#CC(N)CCC(=O)O (centres undefined)
inactive: all assays above

CN1CCC2(CCN3CCc4c(oc5ccccc45)C3C2)N(C)C1=O (centres undefined)
not listed: [6]
inactive: all other assays above

O=C(O)[C@H]1NCCC[C@H]1C(=O)O
inactive: all assays above

CCOC(=O)C12CC1/C(=N/O)c1ccccc1O2 (centres undefined)
not listed: [6]
inactive: all other assays above

C=C1C(=O)O[C@@H]2[C@H]3O[C@]3(C)CCC=C(C)CC[C@@H]12
inactive: all assays above

NCCC1CCCC(CCN)N1 (centres undefined)
inactive: all assays above

C[C@H](NC(=O)/C(C#N)=C/c1ccc(O)c(O)c1)c1ccccc1
active: [2] 0.794 µM
inactive: all other assays above

COC(=O)C(C)(N)Cc1ccc(O)cc1 (centres undefined)
inactive: all assays above

CC(C)Cn1c(=O)n(C)c(=O)c2[nH]cnc21
inactive: all assays above

O=C(O)c1cc(=O)cc(C(=O)O)[nH]1
inactive: all assays above

COc1ccc(-c2ccc(N)[n+](CCCC(=O)O)n2)cc1
not listed: [6]
inactive: all other assays above

CC(C)[C@H](NC(=O)OCc1ccccc1)C(=O)N[C@H](C=O)Cc1ccccc1 (Cbz-Val-Phe-aldehyde)
inactive: all assays above

COc1ccccc1N1CCN(CCN(C(=O)c2ccc(F)cc2)c2ccccn2)CC1
active: [1] 11.2 µM
inactive: all other assays above
